Screening results deposited in PubChem by National Center for Advancing Translational Sciences (NCATS).
This is a sample that favours compounds with a hit; in the whole collection about 5.1% have one here.
Tau fluor counter: Counterscreen qHTS for Inhibitors of Tau Fibril Formation, Fluorescence Polarization; tau K18 P301L Alexa594 fluorescence, heparin fibrillization; Potency, µM (titrated, usually from 57.7 µM); 280,000 tested, 0.93% active; AID 1463, 2008; note: nearly all actives have a fitted effect of over 55% in size
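Human tau K18 P301L (15 uM unlabeled, 0.24 uM Alexa 594-labeled) in 100 mM sodium acetate pH 7 with 20 uM heparin, 6 hr at 37 C. ThT 30 uM added, 1 hr ambient; Alexa 594 FP and total fluorescence read at 555/632 nm.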
PNC assembly inh: High Content Assay for Compounds that inhibit the Assembly of the Perinucleolar Compartment. 140,000 tested, 3.1% active. activity change (PNC), negative = inhibition, % at 10 µM. PC3M PTB-GFP, PNC prevalence imaging, 16 h; hits give low values;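 active = readout at or below -70, meaning at least 70% loss of cells showing the perinucleolar compartment, a nuclear body marking cancer cells; inconclusive = readout between -30 and a set limit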
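Read-out is percentage of cells bearing a perinucleolar compartment, from automated 20x imaging of fixed, Hoechst-stained PC3M PTB-GFP cells. Cells were seeded 4 h, then exposed 16 h to compound (23 nl of library stock) in duplicate plates.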
NPSR antagonist: qHTS Assay for Antagonists of the Neuropeptide S Receptor: cAMP Signal Transduction; Q6W5P4; CHO-NPSR cells, cAMP TR-FRET, antagonist mode; Potency, µM (top dose mostly 38.3 µM), most hits filed as inhibitors; 220,000 tested, 1% active; note: nearly all actives have a fitted effect of over 50% in size
Target sequence (Q6W5P4 whole entry, looked up): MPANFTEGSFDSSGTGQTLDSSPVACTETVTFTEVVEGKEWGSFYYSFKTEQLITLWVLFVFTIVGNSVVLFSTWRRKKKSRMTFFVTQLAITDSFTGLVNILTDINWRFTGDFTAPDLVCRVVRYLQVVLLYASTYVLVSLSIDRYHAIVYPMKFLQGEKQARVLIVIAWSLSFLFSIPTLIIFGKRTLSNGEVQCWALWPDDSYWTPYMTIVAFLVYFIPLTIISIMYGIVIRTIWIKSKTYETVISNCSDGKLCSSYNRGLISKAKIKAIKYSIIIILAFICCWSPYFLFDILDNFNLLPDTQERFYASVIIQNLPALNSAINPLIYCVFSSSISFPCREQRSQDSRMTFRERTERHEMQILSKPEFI
JMJD2E inh: qHTS Assay for Inhibitors of Human Jumonji Domain Containing 2E (JMJD2E) | Lysine-specific demethylase 4E (Homo sapiens), B2RXH2 | JMJD2E catalytic domain, FDH-coupled NADH fluorescence (FDH is formaldehyde dehydrogenase) | Potency, µM (series often up to 57.1 µM), usual class: inhibitors | 230,000 tested, 1.6% active | AID 2147, 2009; active = well fitted inhibition curve with a large enough effect, not every such curve was filed as active; inconclusive = small, poorly fitted or top-dose-only effect, or another doubt; inactive = no such curve, though single readings can be large or run the other way; note: nearly all actives have a fitted effect of over 50% in size
Tau FP inhib: qHTS for Inhibitors of Tau Fibril Formation, Fluorescence Polarization. Potency, µM (titrated, usually from 57.7 µM), usual class: inhibitors. 280,000 tested, 0.39% active. K18 P301L tau heparin fibrillization, Alexa594 FP, 6 h; note: nearly all actives have a fitted effect of over 55% in size
Target sequence (P10636 561-689 P618L limits assumed): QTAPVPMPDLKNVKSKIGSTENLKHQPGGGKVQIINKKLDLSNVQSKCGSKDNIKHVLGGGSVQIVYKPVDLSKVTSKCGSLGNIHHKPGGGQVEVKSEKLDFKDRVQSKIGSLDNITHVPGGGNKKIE
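Steps: dispense K18 P301L tau (15 uM plus 0.24 uM Alexa 594 tracer, final) in pH 7 sodium acetate; add compound; add heparin (20 uM final); incubate 6 hr, 37 C; add ThT (30 uM final); after 1 hr ambient, read FP.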
Tau fibril ThT: qHTS for Inhibitors of Tau Fibril Formation, Thioflavin T Binding; recombinant tau K18 P301L (four-repeat tau fragment), heparin-induced fibrillization, ThT fluorescence; 270,000 tested, 2.1% active; Potency, µM (doses to about 57.4 µM), usual class: inhibitors; AID 1460, 2008; note: nearly all actives have a fitted effect of over 55% in size
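Recombinant human tau K18 fragment […] carrying P301L, 15 uM unlabeled plus 0.24 uM Alexa 594-labeled, was fibrillized with 20 uM heparin in 100 mM sodium acetate pH 7 for 6 hr at 37 C; 30 uM ThT fluorescence read after 1 hr.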
Hits are given with their value; . = inactive; ? = inconclusive; / = no result given; [ ] = remark or other dose. Unless noted, calls come from the whole dose curve; as a rule, active = well fitted curve in the direction sought with a large enough effect; inconclusive = small, poorly fitted or top-dose-only effect, or another doubt; inactive = no such curve, though single readings can be large; an effect the other way counts as inactive or inconclusive.

SMILES	Tau fluor counter	PNC assembly inh	NPSR antagonist	JMJD2E inh	Tau FP inhib	Tau fibril ThT
Cc1ccc(/C=C/C(=O)c2c(C)cc(C)[nH]c2=O)cc1	.	.	?	.	.	.
CCOC(=O)N1CCC(NC(=O)c2ccc3c(c2)N(Cc2ccc(Cl)cc2)C(=O)c2ccccc2S3(=O)=O)CC1	.	/	/	/	.	.
O=C(/C=C/c1ccco1)NC(=S)Nc1ccc(N2CCCC2)cc1	?	?	.	11.2µM	.	3.55µM
COc1ccc(-c2cc(C(F)(F)F)nc(NCc3ccccc3)n2)cc1	.	/	/	/	?	.
CCCC(=O)NC(c1ccco1)c1cc([N+](=O)[O-])c2cccnc2c1O (centres undefined)	.	/	?	28.2µM	.	?
COc1cccc(/C=N/NC(=O)CNC(=O)COc2ccccc2)c1O	.	/	.	8.9µM	.	.
CCc1ccc(-n2c(=O)c3sc4ccccc4c3n(CC(=O)NCc3ccccc3)c2=O)cc1	.	/	/	/	?	.
COc1ccc(OC)c(C2CC(=O)N3CN(c4ccc(C)c(Cl)c4)CSC3=C2C#N)c1 (centres undefined)	.	.	.	?	?	28.2µM
COc1cccc(NC(=O)Nc2cccs2)c1	?	.	.	.	.	?
O=c1/c(=C\c2cc([N+](=O)[O-])cc([N+](=O)[O-])c2O)sc2nc3ccccc3n12	?	/	.	?	?	5µM
CCOC(=O)CC(CC(C)=O)C(=O)OCC (centres undefined)	.	/	/	.	.	.
COc1ccc2c(c1)c(=O)c(S(=O)(=O)c1ccc(C)c(C)c1)cn2CC(=O)Nc1ccccc1	.	/	/	/	.	.
CCCSc1ncc(Cl)c(C(=O)NCc2ccc(OC)cc2)n1	.	/	/	/	.	.
Cc1cc2oc(C(=O)Nc3sc4c(c3C(=O)NCc3ccccc3)CCCC4)cc(=O)c2cc1C	.	/	/	/	.	.
CCCCCCNC(=O)N[C@H](C(=O)NCCC[C@H]1CN2C(=NC[C@H]2C)N1CCC(c1ccccc1)c1ccccc1)C(C)O (some centres undefined)	.	/	10µM	20µM	.	.
O=C(/C=C/c1ccc(O)cc1)c1ccccc1O	?	/	/	?	.	17.8µM
Cc1cc(=O)oc2cc(OCC(=O)N/N=C/c3cc([N+](=O)[O-])ccc3O)ccc12	.	.	.	?	.	3.5µM
CCN1CCC(N(Cc2ccc(F)cc2)C(=O)Nc2cccc(C(F)(F)F)c2)CC1	.	/	/	/	.	.
O=C(O)CC1S/C(=N\N=C/c2ccccc2)N(c2ccc(O)cc2)C1=O (centres undefined)	.	?	.	.	?	.
CCn1c2ccccc2c2cc(NC(=O)c3cccc(OC)c3)ccc21	12.6µM[quencher]	?	.	?	.	?
COC(=O)c1ccccc1NC(=O)C1CCCN(c2nnc(C)c3c(C)n(-c4ccccc4)nc23)C1 (centres undefined)	.	/	/	/	.	.
CCCCOc1ccc(Cn2c(=O)sc3ccccc32)cc1OC	.	/	/	/	.	.
COc1ccc(NC(=O)Nc2cccs2)cc1OC	?	.	.	?	.	15.8µM
CC1CCc2c(sc3nc(-c4cc5cc(Br)ccc5oc4=O)[nH]c(=O)c23)C1 (centres undefined)	.	/	/	/	.	.
CCOC(=O)C(C(C)=O)c1c(Br)c(O)c(O)c2c(C(=O)c3ccc(C)cc3)coc12 (centres undefined)	.	.	?	25µM	.	?
SMILES	Tau fluor counter	PNC assembly inh	NPSR antagonist	JMJD2E inh	Tau FP inhib	Tau fibril ThT
CCOc1ccc(NC(=O)c2nn(C)c3c2CS(=O)(=O)c2ccccc2-3)cc1	.	/	/	/	.	.
O=C(Nc1ccccc1C(=O)N1CCOCC1)c1cccc(S(=O)(=O)N2CCCC2)c1	.	-90	.	.	.	.
CCCCOC(=O)c1ccc(NC(=O)/C=C/c2cccs2)cc1	?	.	.	?	14µM	.
Cc1nc(-c2ccc(S(=O)(=O)N3CCN(c4cccc(Cl)c4)CC3)cc2)co1	.	/	/	/	.	.
O=C1Nc2ccc(Br)cc2/C1=C/C1CC=CCC1 (centres undefined)	?	/	.	.	?	?
Cc1ccc(S(=O)(=O)c2nc(C(C)(C)C)oc2N2CCOCC2)cc1	.	.	.	?	39.8µM	?
CCOc1ccc(NCc2nc3ccccc3n2CCOc2ccccc2)cc1	?	-113	.	.	.	?
COc1ccc(CCNC(=O)CCn2c(=O)c3ccccc3n(Cc3ccccc3)c2=O)cc1OC	.	/	/	/	.	.
Cc1cccc(NS(=O)(=O)c2ccc(C)c(C(=O)OCC(=O)Nc3cc(C)on3)c2)c1	?	-100	.	.	.	.
CC1=NN(c2nc(-c3ccc(C)cc3)cs2)C(=O)C1N=Nc1ccc(C(N)=O)cc1 (centres undefined)	?	/	.	.	.	2.8µM
CCOc1ccccc1CNC(=O)c1cnc2sc(N3CCOCC3)nn2c1=O	.	/	/	/	.	.
CS(=O)(=O)Nc1ccc(Br)cc1C(=O)c1ccccc1	.	-83.7	.	.	.	.
Cc1occc1-c1n[nH]c(=S)n1CC(C)C	.	-93.5	.	.	.	.
COCCCNC(=O)c1nn(-c2ccc(C)cc2)c(=O)n(C)c1=O	.	/	/	/	.	.
COc1cc(OC)c(C2CC(=O)N3CN(C)CSC3=C2C#N)cc1OC (centres undefined)	.	.	.	.	?	?
CC1Cc2ccccc2N1C(=O)CSc1nnc(NC(=O)Cc2cccs2)s1 (centres undefined)	.	?	13µM	.	.	.
COc1ccc(Cn2nnnc2C(c2ccncc2)N2CCOCC2)cc1 (centres undefined)	.	-99	.	?	.	.
Nc1ccc(N2CCN(c3ccc(Cl)c(Cl)c3)CC2)cc1	?	?	.	.	.	16µM
